The text below walks through data of ChEMBL document CHEMBL4513216, “Probing the Open Global Health Chemical Diversity Library for Multistage-Active Starting Points for Next-Generation Antimalarials” (ACS Infect Dis, 2020).

The structures appear in SMILES notation. The whole screen tested about 68,000 compounds, of which about 2,700 (4%) showed an effect of 50% or more. Shown is part of a subset that was picked to be rich in strong results.

In the experiment the test system is Plasmodium berghei. The experiment in a line: Screen against P. berghei liver stage (PbLuc), transformed with Luciferase, at 2uM. The note with it: tested at 2 uM. Type of experiment: functional, HepG2.
In the case of `COC(=O)[C@H]1C[C@@H](O)CCN1S(=O)(=O)c1ccc(F)cc1F`, the INHIBITION was 16.25%.

As to `C=C(C)COc1cccc(C(=O)N(C)C(C)c2c(C)n[nH]c2C)c1` (stereo not drawn), the INHIBITION worked out at -10.92%.

On to `CSc1ncccc1C(=O)Nc1ccc(Cn2ccccc2=O)cc1`, for which the INHIBITION turned out to be 52.45%.

As for `O=C(CC1C=CCC1)N1CCc2ncnc(NCc3ccon3)c2CC1` (stereo not drawn), the INHIBITION is recorded as 42.26%.

With `COc1ccc(NC(=O)NCCCn2nc3ccccn3c2=O)cc1`, the INHIBITION was -12.82%.

As for `O=C(C1CC1)N1CCC(O)(CN2CCN(c3ccccc3)CC2)C1` (stereo not drawn), the INHIBITION was 0.64%.

Regarding `O=C(NCc1ccccc1)c1nc2c(o1)CN(C(=O)c1cccnc1)C2`, the INHIBITION was 36.75%.

As to `Cc1ccccc1CN1CCC(NCC2CNc3ccnn3C2)CC1` (stereo not drawn), the INHIBITION is on record as -4.7%.

As to `Cc1nc(CN(C)C2CCN(Cc3nnc(C4CC4)o3)C2)no1` (stereo not drawn), the INHIBITION was 49.01%.

For the compound `Nc1nccnc1C1CN(C(=O)c2ccc3c(c2)OCO3)CCO1` (stereo not drawn), the INHIBITION turned out to be 50.32%.

Turning to `Cc1cccc(C(=O)NCc2ccnc(N(C)C)c2)n1`, the INHIBITION is on record as -11.1%.

Turning to `COc1cccc(S(=O)(=O)NC(=O)CCC2CCCC2)c1`, the INHIBITION is listed as 37.68%.

Take `CCc1cnc(C)nc1NCCN1CCCCCC1`: the INHIBITION worked out at 7.08%.

Regarding `CCc1noc(C)c1-c1nc(Cc2cccs2)nn1C1CCN(C)CC1`, the INHIBITION is reported as 64.9%.

On to `COc1ccc(CCN2CC(n3nc(C)cc3C)C2)cc1`, for which the INHIBITION is given as 33.55%.

As to `CC(NC1CCN(CCS(C)(=O)=O)CC1)c1ccc(Cl)cc1` (stereo not drawn), the INHIBITION is -26.72%.

For `CN(C)S(=O)(=O)N1C[C@@H]2C[C@H](C(=O)NCc3ccccc3)[C@H](C1)O2`, the INHIBITION came out at -32.96%.

Turning to `Cc1ccc(CN2CCCC3(CCCCN3S(C)(=O)=O)C2)s1` (stereo not drawn), the INHIBITION is given as -40.37%.

With `COCCN1CCC(CNC(=O)C2(c3cc(C)cc(C)c3)CC2)CC1`, the INHIBITION is 39.72%.

`CC[C@H]1CN(C(=O)c2cnc(CN3CCCC3)s2)CC[C@@]1(C)O`: the INHIBITION is on record as -47.18%.

In the case of `Cn1c(CO)cnc1SC1CCCN(c2ccccc2F)C1=O` (stereo not drawn), the INHIBITION is 15.82%.

For `COCCCNC(=O)CN(C)C(=O)c1ccc(-n2cccc2)cc1O`, the INHIBITION is given as -44.96%.

As to `Cc1cc(C)n(C2CN(CCc3ccccn3)C2)n1`, the INHIBITION is reported as -7.32%.

As for `Fc1ccc(CN2CCC(c3n[nH]c4ncccc34)CC2)cc1F`, the INHIBITION is recorded as 19.51%.

For the compound `COCC(=O)NCc1cccc(OCCN(C)C2CCOCC2)c1`, the INHIBITION stood at 6.07%.

As for `COc1ccc(CN2CCC(O)(CN3CCCCC3)C2)c(C)c1` (stereo not drawn), the INHIBITION came to -1.21%.

As to `O=C1NCCN1C1CCN(Cc2coc(-c3ccc(F)cc3)n2)CC1`, the INHIBITION was 17.31%.

As to `CC(C)(C)C(=O)NCCC(=O)NC(C)(C)c1ccc2c(c1)OCCO2`, the INHIBITION was -93.39%.

`CCCNC(=O)C1(CC2CC(c3ccccc3OC)=NO2)CCOCC1` (stereo not drawn): the INHIBITION is 51.57%.

As for `CC(C)NCC1(O)CCCN(CCC2CCCCC2)C1=O` (stereo not drawn), the INHIBITION is on record as 25.35%.

For the compound `CC(C)C[C@H](Nc1nc(C2CCCC2)nc2c1cnn2C)C(N)=O`, the INHIBITION is on record as 52.38%.

As to `Cc1cc(CC(=O)N(C)Cc2cccc(OC(C)C)c2)n[nH]1`, the INHIBITION was -75.84%.

Take `Cn1cccc1C(=O)NCc1cn2c(n1)CN(Cc1ccccn1)CC2`: the INHIBITION stood at 20.43%.

On to `CC(C)c1nc2c(n1C)CCN(CC(=O)Nc1nccs1)C2`, for which the INHIBITION stood at -15.91%.

With `CN1C[C@@H](NC(=O)c2cc(F)cc(F)c2)C[C@H]1C(=O)NCc1ncc[nH]1`, the INHIBITION is -7.68%.

Consider `COCc1nc(C(=O)NS(=O)(=O)c2ccc(Cl)cc2F)cs1`, for which the INHIBITION was found to be -7.88%.

Take `Cc1ncc(CN(C)C(=O)Nc2cccc(N3CCNC3=O)c2)s1`: the INHIBITION is listed as -82.26%.

For the compound `Cc1ccc(CN2CCC3(CC2)CC(c2cccnc2)CO3)s1` (stereo not drawn), the INHIBITION turned out to be 23.79%.

`Cc1cc(N2CCN(Cc3ccccc3)CC(O)C2)cc(C)n1` (stereo not drawn): the INHIBITION turned out to be 74.94%.

Turning to `CN(CCCOc1ccccc1)S(=O)(=O)c1cnn(C)c1`, the INHIBITION is on record as -2.63%.

Consider `CC(C)NC(=O)N1C[C@@H](F)[C@@H](OCc2nc3ccccc3o2)C1`, for which the INHIBITION worked out at 16.47%.

As for `CC(C)c1nccn1C1CCCN(C(=O)c2ccc3nncn3c2)C1` (stereo not drawn), the INHIBITION came out at 72.31%.

As to `O=C(COCC1CC1)N1CCCC(n2cccn2)C1` (stereo not drawn), the INHIBITION was -5.7%.

For `COc1ccc(Cl)cc1CC(=O)NS(=O)(=O)c1ccc(C(N)=O)cc1`, the INHIBITION is given as 58.96%.

Regarding `CS(=O)(=O)NCCN1CCCC1c1ccc(Cl)cc1` (stereo not drawn), the INHIBITION is 8.42%.

Take `CCCN1C[C@@H]2CC[C@H]1CN(C(=O)c1ccc(N(C)CCO)cc1)C2`: the INHIBITION is 6.73%.

As for `O=C1C[C@H]2[C@@H](CCN2C(=O)Cc2cccs2)N1Cc1cccnc1`, the INHIBITION stood at 55.7%.

For `O=C(CCN1CCC(C(=O)c2cc(F)ccc2F)CC1)NC1CC1`, the INHIBITION came to 34.93%.

In the case of `CN1CCN(C(=O)c2cccn2C)c2ccccc2C1`, the INHIBITION amounted to -9.98%.

For `CC(Cc1ccc2c(c1)OCO2)c1cn(CCN2CCCC2)nn1` (stereo not drawn), the INHIBITION came to 69.71%.

As for `COC[C@@H]1CC[C@H]2[C@H](CCN2S(=O)(=O)c2cccc(F)c2)O1`, the INHIBITION was determined as 9.46%.

With `CCOc1ccccc1Nc1nc2c(C)nn(C)c2c(=O)n1C`, the INHIBITION was -51.9%.

Regarding `Cc1nc(C(=O)N[C@H]2COC[C@@H]2N2CCCCC2)cs1`, the INHIBITION is 11.19%.
